Compound activity deposited in PubChem by National Center for Advancing Translational Sciences (NCATS).
PNC assembly inh = perinucleolar compartment assembly inhibition; activity change (PNC), negative = inhibition, % at 10 µM; PC3M PTB-GFP, PNC prevalence imaging, 16 h; hits give low values; hit rate 3.1% among 140,000;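 active = readout at or below -70, meaning at least 70% loss of cells showing the perinucleolar compartment, a nuclear body marking cancer cells; inconclusive = readout between -30 and a set limit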;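 note: plate controls were DMSO wells for no effect and camptothecin positive control wells for full effect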
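Compounds are pinned in duplicate onto adhered PC3M cells stably expressing GFP-tagged PTB and incubated 16 h at 37 C. Cells are then fixed, nuclei stained with Hoechst, and PNC-positive cells counted.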
HPGD inh = HPGD (human) dehydrogenase inhibition; P15428; purified HPGD, NADH fluorescence kinetic, PGE2 substrate; Potency, µM, for the others: top-dose activity change, negative = inhibition, actives largely listed as inhibitors; hit rate 4.3% among 150,000; AID 894; note: potency is the fitted concentration of half-maximal effect
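20 nM HPGD preincubated 15 min at room temperature with compound in 50 mM Tris-HCl pH 8, 0.01% Tween 20. Started with 1 mM NAD+ and 30 uM prostaglandin E2; NADH fluorescence (360/450 nm) read 5 times over 30-s intervals, last minus first.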
ALDH1A1 block = blocks purified human ALDH1A1 activity; Purified ALDH1A1, NADH fluorescence, propionaldehyde substrate; hit rate 7.3% among 220,000; Potency, µM (highest dose often 75.3 µM), for the others: at the top dose activity, negative = inhibition, actives largely listed as inhibitors; AID 1030;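 note: potency is the fitted concentration of half-maximal effect; plate controls were no enzyme wells and a reference inhibitor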
Target sequence (P00352 whole entry, looked up): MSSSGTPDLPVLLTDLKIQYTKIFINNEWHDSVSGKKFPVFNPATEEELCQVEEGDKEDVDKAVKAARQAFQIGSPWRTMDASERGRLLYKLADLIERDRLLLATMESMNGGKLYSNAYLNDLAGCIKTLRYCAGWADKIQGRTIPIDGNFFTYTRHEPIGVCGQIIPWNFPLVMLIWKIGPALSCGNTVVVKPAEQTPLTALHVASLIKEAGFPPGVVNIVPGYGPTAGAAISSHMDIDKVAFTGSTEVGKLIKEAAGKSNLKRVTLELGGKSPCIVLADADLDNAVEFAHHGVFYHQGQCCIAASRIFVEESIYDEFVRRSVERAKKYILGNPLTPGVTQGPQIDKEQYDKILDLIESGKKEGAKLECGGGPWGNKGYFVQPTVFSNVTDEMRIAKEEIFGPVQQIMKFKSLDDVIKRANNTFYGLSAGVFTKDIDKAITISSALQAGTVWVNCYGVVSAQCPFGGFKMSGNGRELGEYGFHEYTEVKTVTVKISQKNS
An asterisk follows results filed as active; ? = inconclusive; nt = not tested or not shown; [ ] = dose if it differs, or a comment. Only some compounds are listed: those with a hit (about 11% of all), similar ones and a draw of the others. Unless noted, calls come from the whole dose curve; as a rule, active = well fitted inhibition curve with a large enough effect (not every such curve was filed as active); inconclusive = small, poorly fitted or top-dose-only effect, or another doubt; inactive = no such curve, though single readings can be large or run the other way. Unless noted, % is set by controls: 0 for no effect and ±100 for the full control effect.

SMILES | PNC assembly inh | HPGD inh | ALDH1A1 block
CCn1c(SCC(=O)Nc2ccc(-c3nc4ccc(C)cc4s3)cc2)nnc1-c1ccccc1 | -9.8 | ? | ?
S=C(c1ccc(N2CCCC2)cc1)N1CCCCC1 | 12.3 | 14.1µM* | 20µM*
COc1ccc(OC)c(NC(=O)CN(Cc2ccccc2)S(C)(=O)=O)c1 | nt | nt | -1.2%
CC(=O)Nc1cccc(C(=O)N/N=C/c2cccnc2)c1 | nt | nt | 5.7%
N/C(Cc1ccc(Cl)cc1)=N\OC(=O)C1CCCCC1 | 51.4 | -11.8% | -9.4%
O=C1C(=O)N(CCN2CCOCC2)C(c2cccnc2)/C1=C(/O)c1ccc(Cl)cc1 (stereo not drawn) | nt | nt | -3.3%
c1ccc(CCn2c(C3CC3)nc3ccccc32)cc1 | 17.3 | -8.7% | 5.0%
COc1ccc(-c2noc(CCC(=O)Nc3cc(OC)ccc3OC)n2)cc1 | 17.4 | -13.8% | 7.08µM*
O=C(/C=C/c1cccs1)Nc1scc(-c2ccccc2)c1C(=O)O | nt | nt | 22.4µM*
O=C(Nc1nc(-c2ccccn2)cs1)C1COc2ccccc2O1 (stereo not drawn) | 1.4 | -10.1% | 5.8%
CC(C)C[C@@H](CC(=O)N[C@H](CC(=O)N[C@@H]1CCNC[C@H]1C(=O)N[C@H](CC(=O)N[C@@H](CCC(=O)O)CC(=O)O)CC(C)C)C(C)C)NC(=O)[C@@H]1CCCC[C@H]1N | nt | -2.5% | ?
CCC(Cc1c(I)cc(I)c(N)c1I)C(=O)O (stereo not drawn) | nt | -3.9% | 10.9%
Cc1cc(=O)[nH]c(SCc2nc3ccccc3n2Cc2ccccc2)n1 | ? | 28.2µM* | 0.8%
CCC1=C(OC(=O)N(CC)CC)N2C(=O)OC(=NCCOC)[C@]2(C)[C@H]2C1=CC[C@H]1C(=O)N(C)C(=O)[C@H]12 | nt | -9.1% | -10.4%
O=C(N/N=C/C=C/c1ccccc1)c1cccc(Br)c1 | 24.7 | -9.2% | -10.7%
COc1ccc(C2NC(=S)NC(C)=C2C(=O)c2ccccc2)cc1OC (stereo not drawn) | -85.9* | -13.2% | 11.2µM*
CCCCCN=c1ccn(Cc2ccccc2)c2ccccc12 | nt | -3.0% | -7.6%
COc1cccc(-c2ccc3ncnc(N4CCN(C)CC4)c3c2)c1 | nt | nt | 29.6%
CCOc1ccc(-n2ccnc2SCC(=O)Nc2cc(C)on2)cc1 | nt | nt | 3.5%
COc1ccc(S(=O)(=O)O/N=C2\CCSc3ccc(C)cc32)cc1 | 14.7 | -7.3% | 7.08µM*
CCOc1ccc(C(=S)NC2CCCCC2)cc1OC | -24.2 | 20µM* | 39.8µM*
COc1ccc(-c2csc(NC(=O)/C(N=Nc3ccccc3)=C(\C)O)n2)cc1 | nt | nt | -5.8%
O=C(CSc1nc2c(sc3ccccc32)c(=O)n1Cc1ccccc1)NCC1CCCO1 (stereo not drawn) | 28.4 | -20.1% | -0.1%
O=C1c2ccccc2-c2nnc(-c3ccc(F)cc3)cc21 | nt | nt | -6.0%
CC[C@H]1CC[C@H]2[C@@H]3CC=C4C[C@H](OC(C)=O)[C@@H](N)C[C@@]4(C)[C@H]3CC[C@@]12C | nt | -5.9% | 6.3%[13.5 µM]
SMILES | PNC assembly inh | HPGD inh | ALDH1A1 block
COCCNC(=O)c1cc(OC)c(OC)cc1[N+](=O)[O-] | nt | nt | 5.8%
O=C(Nc1ccncc1)c1cccc(F)c1 | 43.1 | 1.3% | 6.5%
CN(C)CCCn1c(SCC(=O)Nc2sc3c(c2C#N)CCCC3)nnc1-c1ccncc1 | 28.1 | 5.9% | 7.08µM*
Oc1ccc(CNc2ccccc2)c2cccnc12 | -29.7 | -3.4% | 10µM*
Oc1ccccc1/C=N/Nc1ccccc1 | 61.0 | ? | ?
COc1ccc(N2CCCn3c2nc2c3c(=O)n(Cc3ccccc3F)c(=O)n2C)cc1 | 29.6 | -5.6% | 8.91µM*
O=C(NNC1CC(=O)N(c2ccc(Br)cc2)C1=O)c1ccccn1 (stereo not drawn) | nt | nt | -12.1%
COC(=O)C1=NN(C(=O)c2ccccc2)C(C)(O)C1 (stereo not drawn) | ? | -14.0% | -9.9%
C/C(CCc1oc2ccccc2c1-c1ccc(C)o1)=N/O | 35.1 | ? | ?
CN(C)c1ccc(/C=C/C(=O)c2cccc(Br)c2)cc1 | 42.4 | -28.6% | 7.08µM*
COc1ccc(/C=N/Nc2ccccc2)cc1Cn1nc(C)c([N+](=O)[O-])c1C | -97.9* | 0.1% | -10.2%
Cn1ncc([N+](=O)[O-])c1C(=O)Nc1ccc(-c2nc3ccccc3[nH]2)cc1 | 28.1 | -5.0% | -1.9%
CCOc1ccc(NC(=O)CSc2nnc(C(C)C)n2CC)cc1 | -118.9* | -3.2% | -4.6%
CCOC(=O)c1ccc(NC(=O)CC2C(=O)N(c3ccc(F)cc3)C(=O)N2CCC(C)C)cc1 (stereo not drawn) | 18.8 | -15.1% | ?
COc1ccc(NC(=O)C(NC(=O)c2ccc(=O)[nH]c2)c2ccc(OC)cc2)cc1 (stereo not drawn) | -109.2* | -7.8% | 15.6%
COCCn1c(N)c(N(Cc2ccccc2)C(=O)c2cc3ccccc3o2)c(=O)[nH]c1=O | nt | nt | -1.8%
C[C@]12CC[C@H](O)CC1=CC[C@H]1[C@@H]2CC[C@@]2(C)C(N(CCO)CCO)CC[C@@H]12 (stereo partly drawn) | nt | -0.8% | 2.0%[13.5 µM]
COc1ccc(C(=O)N2CCC3(CCCN(Cc4ccc(C#N)cc4)C3)CC2)cc1 | nt | -11.4% | -10.2%
CCc1nc(SCc2ccc(F)cc2)n[nH]1 | nt | nt | 0.0%
O=c1[nH]c(SCc2nc3ccccc3c(=O)n2-c2ccccc2)nc2ccccc12 | 9.7 | ? | -3.6%
COc1cc(/C=C/C(=O)OCC(=O)NC(=O)NC(C)C)cc(S(=O)(=O)N2CCc3ccccc32)c1OC | nt | nt | 5.2%
CN(C(=O)COc1ncnc2sccc12)c1ccccc1 | nt | nt | 4.2%
Cc1nc(NS(=O)(=O)c2ccccc2)sc1C(=O)NN | nt | nt | -7.1%
S=C(NCCc1ccccc1)Nc1ccc(Cl)cc1 | 26.3 | -7.4% | 9.6%
COc1c2c(c(C(=O)/C=C/C(C)=C/c3ccccc3)c3c1OCO3)CCN(C)C2 | nt | -2.2% | 12.0%
SMILES | PNC assembly inh | HPGD inh | ALDH1A1 block
COC(=O)c1cnn(-c2nc(OC)cc(OC)n2)c1C | ? | -4.3% | -1.2%
CCOCC(=O)O | nt | -3.5% | 8.9%
CC(C)CCOC(=O)/C=C/c1ccccc1 | nt | -1.1% | -2.7%
Cc1cc(NC(=O)CN2CCN(C/C=C/c3ccccc3)CC2)c([N+](=O)[O-])cc1C | 2.1 | -4.5% | 4.8%
COc1ccc(OCCSc2nnc(Cc3cccc4ccccc34)n2N)cc1 | ? | 22.4µM* | ?
CC(C)C(NC(=O)CN1C(=O)c2ccccc2S1(=O)=O)C(C)C | ? | -11.2% | -4.0%
COc1ccc(N(C(C)C(=O)Nc2cccnc2)S(C)(=O)=O)cc1 (stereo not drawn) | nt | nt | 9.1%
CCOC(=O)CN1C(=O)C(O)(CC(=O)c2ccc3c(c2)CCCC3)c2ccccc21 (stereo not drawn) | -4.0 | -4.0% | 10µM*
CCCC(=O)Nc1ccc(Sc2ccc([N+](=O)[O-])cc2)cc1 | 13.3 | 17.8µM* | -14.8%
COc1cc(NC(=O)CSc2nc3ccccc3n2-c2ccccc2)c(C)cc1[N+](=O)[O-] | -22.6 | -25.4% | 0.5%
CCN(CC)C(=O)C1CCCN(Cc2ccccc2C(F)(F)F)C1 (stereo not drawn) | 5.5 | -12.7% | 3.55µM*
Cc1ccc2nc(SCC(=O)Nc3ccccc3N3CCOCC3)c(C#N)cc2c1 | -110.9* | -16.7% | -1.0%
